Compound activity deposited in PubChem by Broad Institute.
INS-1E GSIS act = GLuc luminescence reporter in INS-1E cells, primary screen for activators of glucose-dependent secretion of insulin; INS-1E GLuc reporter insulin secretion, 2-3 h; activation, % at 16.6 µM; 0.61% of 370,000 active;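 active means lowest replicate activation of at least 40%, so every replicate reaches that level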;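 further: 0% = median of neutral control wells and 100% = median of IBMX positive control wells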
NSD2 HMT inh = NSD2 (human) methyltransferase inhibition | O96028 | NSD2 peptide methylation, AlphaScreen, 120 min | inhibition, % at 12.5 µM | 0.54% of 310,000 active; in the data active means inhibition above about 50%
AF4-AF9 inh = MLL-AF4/AF9 protein interaction inhibition. AID 651704. AlphaScreen, biotin-AF4 peptide binding to FLAG-AF9. P42568. 0.47% of 350,000 active. inhibition, % at 10 µM;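 active means every replicate reaching a set inhibition limit, whatever the replicate mean, cut at about 25% in these data; inconclusive means mean inhibition reaches that limit but some replicates miss it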;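 further: 0% = plate neutral control median and 100% = total signal loss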
Target sequence (P42568 whole entry, looked up): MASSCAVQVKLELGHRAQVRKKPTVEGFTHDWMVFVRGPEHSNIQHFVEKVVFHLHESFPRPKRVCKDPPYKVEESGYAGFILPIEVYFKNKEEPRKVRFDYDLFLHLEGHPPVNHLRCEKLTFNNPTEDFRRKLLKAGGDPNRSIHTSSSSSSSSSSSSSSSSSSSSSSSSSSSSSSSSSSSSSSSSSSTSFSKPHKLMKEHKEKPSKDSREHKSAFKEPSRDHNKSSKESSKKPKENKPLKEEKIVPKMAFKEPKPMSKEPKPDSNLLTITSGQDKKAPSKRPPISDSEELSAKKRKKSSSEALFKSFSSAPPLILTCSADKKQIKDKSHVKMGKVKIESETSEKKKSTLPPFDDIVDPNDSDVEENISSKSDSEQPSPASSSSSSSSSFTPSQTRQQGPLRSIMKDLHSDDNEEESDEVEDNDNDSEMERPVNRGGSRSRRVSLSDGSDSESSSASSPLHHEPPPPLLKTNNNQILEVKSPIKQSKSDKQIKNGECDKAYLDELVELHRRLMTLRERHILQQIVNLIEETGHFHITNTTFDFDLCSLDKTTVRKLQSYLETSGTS
PGC1a acetyl inh = lowers PGC1a acetylation signal in U2OS cells; AlphaScreen anti-acetyl-lysine; with virally co-expressed GCN5 acetyltransferase; inhibition, % at 15.6 µM; 0.17% of 350,000 active;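 active means every replicate shows inhibition of at least 40%; inconclusive means mean inhibition at least 40% but some replicate below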;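 further: 0% = neutral control wells and 100% = positive control wells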
HIV Env fusion = inhibitors of HIV Env-mediated cell fusion. 1.1% of 360,000 active. inhibition, % at 12.3 µM. HeLa-JRFL Env/CEM21 cell fusion, luciferase;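 active means mean replicate inhibition score of at least 50 and every replicate individually at or above 50; inconclusive means only one of the two criteria met; inactive means mean below 50 and not all replicates reaching 50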;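 further: 0% = plate neutral controls and 100% = maraviroc near 300 nM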
Active calls of the source: *; ? = inconclusive; . = not tested or not shown. This is a sample that favours compounds with a hit; in the whole collection about 2.1% have one here.

SMILES	INS-1E GSIS act	NSD2 HMT inh	AF4-AF9 inh	PGC1a acetyl inh	HIV Env fusion
CCC(c1nnnn1C1CCCCC1)N1CCC2(CC1)C(=O)NCN2c1ccccc1 (configuration not stated)	16	.	0	-35	17
NC(=O)c1ccc(N)nc1	.	.	-2	-12	37
COC(=O)[C@@H]1[C@@H](C(=O)OC)C2(c3ccccc3-c3ccccc32)N(c2ccc(Cl)cc2)N1C#N	-3	-4	.	77*	.
O=C(O)CCCc1ccc(N(CCCl)CCCl)cc1	9	.	0	2	-15
CCN(CC)CCCOC(=O)C(OC(C)C)(c1ccccc1)c1ccccc1	-7	7	.	.	10
CCOC(=O)c1c(-n2c(C)cc(C=C3C(=O)NC(=O)NC3=O)c2C)sc2c1CCCC2	.	16	.	-12	-19
COc1ccc2[nH]c3c(c2c1)CCNC3C (configuration not stated)	.	1	5	9	4
CC1=CC(=C2C(=O)NC(=S)NC2=O)C=C(C(F)(F)F)N1Cc1ccccc1	8	2	1	88*	-134
C[C@H]1C[C@@H](C)C(=O)[C@@H]([C@H](O)CC2CC(=O)NC(=O)C2)C1	7	.	0	68*	.
CCCCN1C(=O)/C(=C/C=C/c2ccco2)C(=O)NC1=S	-16	108*	-8	11	6
Cc1cccc(-n2c(O)c(/C=C3/C(c4ccccc4)=Nc4ccccc43)c(=O)[nH]c2=O)c1	-18	.	2	.	92*
CC(C)CCCn1c(O)c(/C=C2/C=CC=N2)c(=O)[nH]c1=O	53*	4	.	.	-5
Cc1cc(Br)cn2c(CC(=O)N3CCCCC3)c(-c3ccc(F)cc3)nc12	54*	.	-2	.	20
CC1=NN(c2ccccc2)C(=O)/C1=C/c1c(O)[nH]c(=O)[nH]c1=O	5	-1	0	49*	-5
CCc1ccc(-n2c(O)c(C(C)=O)c(=O)[nH]c2=O)cc1 (tested in a mixture with another compound)	.	-2	-5	.	-2
Cc1nc2ccccc2c(=O)n1/N=C/c1cc(Br)cc(Br)c1O	9	0	4	.	13
CN1C2CCC1/C(=C/c1ccccn1)C(=O)/C2=C\c1ccccn1	-11	16	8	78*	60*
CNCC(O)c1ccc(O)cc1 (configuration not stated)	4	.	-3	-15	-11
CN(C)c1ccc(-[n+]2c(-c3ccccc3)cc(-c3ccccc3)cc2-c2ccccc2)cc1	-36	45	31*	-46	94*
COc1ccc2c3c([nH]c2c1)C(C)NCC3 (configuration not stated)	.	.	30*	0	.
N/C(=N\N=C/c1ccc(-c2ccc(O)c(C(=O)O)c2)o1)N[N+](=O)[O-]	31	121*	.	16	-71
Cc1ccccc1-n1c(O)c(/C=C2/C(c3ccccc3)=Nc3ccccc32)c(=O)[nH]c1=O	-5	40	2	.	25
CN(CC1COc2ccccc2O1)c1nc(-c2cccnc2)nc2ccccc12 (configuration not stated)	-30	-2	.	12	65*
Cc1ccc(-c2cc(-c3ccccc3)cc(-c3ccccc3)[n+]2-c2ccccc2)cc1	4	.	9	-23	23
COc1ccc2[nH]c3c(c2c1)CCNC3	.	.	6	-10	.
SMILES	INS-1E GSIS act	NSD2 HMT inh	AF4-AF9 inh	PGC1a acetyl inh	HIV Env fusion
COC(=O)C1=C(c2cc3ccccc3o2)C[C@@H]2CC[C@H]1N2C(=O)NCc1cccc2ccccc12	1	.	.	-13	101*
Cn1nc(-c2ccc(OCC(=O)N3CCN(Cc4ccccc4)CC3)cc2)c2ccccc2c1=O	.	3	.	.	71*
O=c1[nH]cnc2nc(-c3ccc(N(CCCl)CCCl)cc3)[nH]c12	58*	2	8	17	-39
COc1ccccc1N1CCN(CCc2c[nH]c3cc4c(cc23)OCO4)CC1	3	20	30*	.	9
Cc1nc2cc(-c3ccc(Cl)cc3)nn2c(C)c1CCC(=O)N1CCC2(CC1)OCCO2	.	0	.	5	79*
O=C(Cc1ccccc1)N1CCCCN2[C@@H](CO)[C@@H](c3ccc(C#Cc4ccccc4)cc3)[C@@H]2C1	-26	.	0	-14	.
CCN(CCNc1ccc([N+](=O)[O-])c2cccnc12)S(=O)(=O)c1ccc(Cl)cc1	.	-4	.	0	81*
CCc1ccccc1N1C(=O)/C(=C/c2ccc(N3CCN(C)CC3)o2)C(=O)NC1=S	3	1	-1	.	2
Cc1cc2c(C(C)C)c(O)c(O)c(C=O)c2c(O)c1-c1c(C)cc2c(C(C)C)c(O)c(O)c(C=O)c2c1O	.	.	6	0	61*
O=C1NC(=O)N(Cc2ccc(F)cc2)C(=O)/C1=C\C=C\c1ccco1	-20	49	0	-6	-229
COC(=O)C1=C(c2cc3ccccc3o2)C[C@@H]2CC[C@H]1N2C(=O)N1CCC(C)CC1	7	.	16	-21	33
Cc1cccc(N2C(=O)/C(=C/c3ccc(N4CCN(C)CC4)o3)C(=O)NC2=S)c1C	-12	51*	1	.	-15
Cc1cccc(N2C(=O)NC(=O)/C(=C\c3cc(C)n(-c4sc5c(c4C#N)CCCC5)c3C)C2=O)c1C	-23	60*	.	4	-58
C[C@@H]1O[C@@H](O[C@H]2C[C@@H](O)[C@]3(CO)[C@H]4[C@H](O)C[C@]5(C)[C@@H](C6=CC(=O)OC6)CC[C@]5(O)[C@@H]4CC[C@]3(O)C2)[C@H](O)[C@H](O)[C@H]1O	.	.	.	83*	.
O=C1NC(=O)C2(Cc3cc([N+](=O)[O-])ccc3N3CCN(C(=O)c4ccccc4)CC32)C(=O)N1 (configuration not stated)	-9	-3	3	12	-7
CN1CCC(N(C)c2nc(-c3ccc([N+](=O)[O-])cc3)nc3ccccc23)CC1	.	.	.	-35	.
COC1=CC23CCCN2CCc2cc4c(cc2C3C1O)OCO4 (configuration not stated)	.	.	0	-1	.
C[C@H]1CCC/C=C/[C@@H]2C[C@H](O)C[C@H]2[C@@H](O)/C=C/C(=O)O1	-21	-2	3	?	82*
COC(=O)C[C@]1(C(=O)OC)CN(C#N)N(c2ccc(Cl)cc2)C12c1ccccc1-c1ccccc12	9	.	.	18	-30
CC(Cc1ccc(O)cc1)NCC(O)c1ccc(O)c(O)c1 (configuration not stated)	.	126*	8	0	1
CCCN1C2CCCC1CC(NC(C)=O)C2 (configuration not stated)	.	5	.	4	11
O=C(Cc1c(-c2ccccc2)nc2ccc(Br)cn12)N1CCCC1	3	.	-1	.	-8
CCOC(=O)C1(c2ccccc2)CCN(CCC(=O)Nc2ccccc2OC)CC1	-9	-2	3	6	10
Cc1ccc(-c2cc(-c3ccc(C)cc3)[n+](-c3ccccc3)c(-c3ccc(C)cc3)c2)cc1	.	.	.	-16	.
c1ccc(-c2cc(-c3ccccc3)[n+](-c3ccccc3)c(-c3ccccc3)c2)cc1	-49	8	1	-2	80*
